Compounds with a hit are over-represented: about 2.3% of the library has one in this group of screens.
LGR2 antag: Drosophila LGR2 receptor signaling inhibition; HEK293 LGR2, CRE-luciferase, bursicon-stimulated, 4 h; inhibition, % at 9.99 µM; 380,000 compounds, 0.35% hits; AID 720647;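 active means drop in luminescence signal, shown as inhibition above about 50% in the replicate tests, limit read from the data, passing the limit was not always enough; inconclusive means probably only some replicates passing the limit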;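 further: agonist challenge used bursicon conditioned medium at about half maximal strength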
CF NFkB block: cystic fibrosis NF-kB activation inhibition | 360,000 compounds, 0.86% hits | KKLEB NF-kB-GFP reporter, PAF-induced, GFP fluorescence overnight | inhibition, % at 5 µM | AID 588850;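 active means at least 50% inhibition at 5 µM, scaled per plate between neutral and stimulator controls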;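 further: PAF is a Pseudomonas aeruginosa culture filtrate used as stimulus; plate controls were PAF-stimulated DMSO wells for no effect and unstimulated DMSO wells for full effect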
TWEAK-Fn14 inh: inhibitors of TWEAK-Fn14 interaction signaling | inhibition, % at 10 µM | TWEAK-stimulated Fn14 reporter cells, luciferase luminescence, 8 h | 360,000 compounds, 2% hits | AID 1159606; in the data active means inhibition above about 50%
HIF-2a block: HIF-2a inhibition; 786-0 RCC cells HIF-2a reporter, luciferase luminescence, overnight; inhibition, % at 18.8 µM; 360,000 compounds, 0.72% hits;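 active means inhibition of the luminescence signal of 40% or more relative to plate controls, in a single-dose primary screen at 18.75 µM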
KKLEB cytotox: counter-screen for CF NF-kB inhibitors: cytotoxicity; 360,000 compounds, 0.36% hits; activity change (cytotoxicity), % at 5 µM; KKLEB CF airway cells viability, ATPlite luminescence, overnight; stronger effect = lower value; cells stimulated with P. aeruginosa culture filtrate;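 active means corrected activity change at or below -50% at 5 µM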
iPSC survival up: increases survival of single human iPS cells. 360,000 compounds, 0.044% hits. survival enhancement, % at 20 µM. AID 602274. hiPSC single-cell survival, ATPlite luminescence; 100% = ROCK inhibitor wells, 0% = DMSO; in the data active means survival enhancement above about 18%;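 further: cells exposed to compounds for 16 hours before the ATP read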
Mdm2-MdmX confirm: confirmation of inhibitors of human Mdm2/MdmX interaction, set 2. inhibition, % at 8 µM. 740 compounds, 99% hits. SaOS-2 split-luciferase Mdm2/MdmX complementation, luminescence. AID 504601. shares compounds with HIF-2a block;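 active means mean inhibition of the luminescence signal across two replicates at or above 26 percent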
Target sequence (O15151 whole entry, looked up): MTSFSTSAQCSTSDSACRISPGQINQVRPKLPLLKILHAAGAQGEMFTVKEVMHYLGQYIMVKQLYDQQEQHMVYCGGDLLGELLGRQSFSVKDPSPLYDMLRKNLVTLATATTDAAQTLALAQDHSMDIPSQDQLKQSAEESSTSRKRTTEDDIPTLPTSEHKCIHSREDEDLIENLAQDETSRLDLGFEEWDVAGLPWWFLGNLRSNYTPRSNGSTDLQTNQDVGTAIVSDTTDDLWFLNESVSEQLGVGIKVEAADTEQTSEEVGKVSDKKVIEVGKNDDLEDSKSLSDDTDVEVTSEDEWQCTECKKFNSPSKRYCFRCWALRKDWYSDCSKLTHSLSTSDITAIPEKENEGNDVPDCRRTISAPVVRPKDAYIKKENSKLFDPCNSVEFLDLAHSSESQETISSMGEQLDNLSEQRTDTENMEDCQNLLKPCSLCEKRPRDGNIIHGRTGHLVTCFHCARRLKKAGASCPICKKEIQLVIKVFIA
Target sequence (Q00987 whole entry, looked up): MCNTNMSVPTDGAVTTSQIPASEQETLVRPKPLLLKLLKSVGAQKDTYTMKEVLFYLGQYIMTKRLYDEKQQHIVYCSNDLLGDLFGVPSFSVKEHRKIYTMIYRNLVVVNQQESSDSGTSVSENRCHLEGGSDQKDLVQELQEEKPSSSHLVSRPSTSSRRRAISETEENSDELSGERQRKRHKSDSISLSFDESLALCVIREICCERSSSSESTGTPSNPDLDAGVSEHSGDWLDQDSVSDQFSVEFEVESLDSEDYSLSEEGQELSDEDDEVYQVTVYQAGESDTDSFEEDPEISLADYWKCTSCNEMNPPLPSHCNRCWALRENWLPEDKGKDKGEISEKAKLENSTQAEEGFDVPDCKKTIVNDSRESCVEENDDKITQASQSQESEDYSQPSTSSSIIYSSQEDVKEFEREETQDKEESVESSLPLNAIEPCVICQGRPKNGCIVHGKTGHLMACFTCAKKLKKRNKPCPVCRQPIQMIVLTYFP
HIF-2a conf: HIF-2a inhibition, single concentration confirmation | AID 651580 | 1,800 compounds, 56% hits | inhibition, % at 18.8 µM | 786-0 RCC cells, HIF-2a luciferase reporter luminescence, overnight | shares compounds with HIF-2a block;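 active means mean inhibition across four replicates of at least 40 percent at the single tested concentration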
HIF-1a counter: HIF-1a inhibition counter-screen for HIF-2a hits; shares compounds with HIF-2a block; MiaPaCa-2 HIF-1a luciferase reporter, desferoxamine, overnight; inhibition, % at 18.8 µM; 1,800 compounds, 72% hits;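 active means mean inhibition of the reporter signal across four replicates at the single tested dose of 50% or more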
Starred values were filed as active, the others as inactive; u = inconclusive; x = no result shown.

SMILES | LGR2 antag | CF NFkB block | TWEAK-Fn14 inh | HIF-2a block | KKLEB cytotox | iPSC survival up | HIF-2a conf | HIF-1a counter | others
CC1=CC2OC3CC4OC(=O)C=CC=CC(C(C)O)OCC(O)C5(C)OC5C(=O)OCC2(CC1O)C4(C)C31CO1 (configuration not stated) | 102.1* | 95.8* | 98.6* | 77.9* | -47.9 | -2.5 | 66.3* | 105.7*
C/C=C/c1ccc(C2[C@@H]3CN(C(=O)C4CC4)C[C@H]2N3)cc1 (some centres not stated) | 21.4 | x | x | x | x | x | x | x
O=C(c1ccccc1)C(CN1CCCC1)c1ccccc1 (configuration not stated) | u | 68.5* | 71.2* | 89.0* | -50.0 | -3.1 | 30.9 | 78.8*
CC1=CC2OC3CC4OC(=O)C=CC=CC(=O)OCCC(C)C(O)C(=O)OCC2(CC1)C4(C)C31CO1 (configuration not stated) | x | 89.5* | 101.4* | 75.5* | -19.5 | -1.7 | 71.2* | 103.2*
COC(=O)[C@H]1[C@H](CO)[C@H]2Cn3c(ccc(-c4ccccc4)c3=O)[C@@H]1N2CC1CC1 | -8.7 | x | x | x | x | x | x | x
COC(=O)[C@@H]1[C@@H](CO)[C@@H]2Cn3c(ccc(-c4ccccc4F)c3=O)[C@H]1N2Cc1ccncc1 | -17.6 | x | x | x | x | x | x | x
C/C=C/c1ccc(C2[C@@H]3CN(C(=O)C4CCOCC4)C[C@H]2N3)cc1 (some centres not stated) | -1.1 | x | x | x | x | x | x | x
O=C(Cc1ccccn1)N1CCCCN2[C@H](C1)[C@H](c1ccc(-c3ccccc3)cc1)[C@@H]2CO | 12.6 | x | x | x | x | x | x | x
CCN1CCN(CC(c2ccccc2)c2ccccc2)CC1 | -6.4 | -16.9 | 7.2 | 10.5 | 18.8 | -0.8 | x | x
C=C1C(=O)O[C@@H]2C[C@@H](C)[C@@H]3C4OC4C(=O)[C@@]3(C)[C@@H](O)[C@H]12 (some centres not stated) | 84.7* | 91.8* | 96.9* | 88.1* | -45.7 | 8.5 | 94.8* | 104.1*
O=C(Nc1ccc(OC(=O)N2CCCCC2)cc1)N1CCOCC1 | 11.9 | 14.7 | 94.0* | 72.0* | 7.3 | -0.4 | 76.2* | 51.5*
CC1CCOC(=O)C=CC=CC(=O)OC2CC3OC4C5OC5(C)C(O)CC4(COC(=O)C1O)C2(C)C31CO1 (configuration not stated) | 103.7* | 90.3* | 103.2* | 66.7* | -9.0 | -1.4 | 55.9* | 103.1*
CC=Cc1ccc2n(c1=O)C[C@H]1[C@H](CO)[C@@H](C(=O)N(C)C)N[C@@H]21 (mixture of isomers) | -5.9 | x | x | x | x | x | x | x
O=C(O)[C@H]1[C@H](CO)[C@H]2Cn3c(ccc(-c4ccccc4)c3=O)[C@@H]1N2CC1CCCCC1 | -5.7 | x | x | x | x | x | x | x
COc1ccc(/C=C/C(=O)c2c(O)n(CCC3=CCCCC3)c(=O)[nH]c2=O)cc1 | -1.4 | -17.6 | 45.9 | 52.7* | 2.2 | 4.8 | 32.5 | 64.7*
COc1cc([N+](=O)[O-])c2ncccc2c1[N+](=O)[O-] | x | 27.6 | 33.2 | 43.3* | -1.8 | -0.8 | 1.0 | 78.3*
C=C1C(=O)OC2CC(C)C3C=CC(=O)C3(C)C(O)C12 (configuration not stated) | x | 96.5* | 102.0* | 85.5* | -62.1* | 50.0* | 93.9* | 99.6*
Cc1cccc(CN2CCN(C(=O)Cc3ccccc3)CC2)c1 | -0.8 | 0.7 | -10.0 | 17.5 | 1.0 | -0.8 | x | x
COc1ccc(-c2ccc([C@H]3[C@@H](CO)N4CCCCN(C(=O)Cc5ccccc5)C[C@@H]34)cc2)cc1 | 6.9 | x | x | x | x | x | x | x
COc1cccc(C2CC3C(=O)C=CC2N3Cc2ccccc2)c1 (configuration not stated) | -4.5 | 16.7 | 10.9 | 47.9* | -0.4 | -2.0 | 57.3* | 47.0
COC(=O)[C@H]1[C@H](CO)[C@H]2Cn3c(ccc(-c4ccccc4F)c3=O)[C@@H]1N2Cc1ccccc1 | 3.4 | x | x | x | x | x | x | x
CN1/C(=C\C=C2C(=O)NC(=O)NC2=O)C(C)(C)c2ccccc21 | 6.5 | 2.9 | -21.8 | 3.3 | -11.2 | -0.4 | x | x
O=C(O)[C@@H]1[C@@H](CO)[C@@H]2Cn3c(ccc(-c4cncnc4)c3=O)[C@H]1N2C(=O)NC1CCCC1 | 4.3 | x | x | x | x | x | x | x
COC(=O)[C@H]1[C@H](CO)[C@H]2Cn3c(ccc(C4=CCCCC4)c3=O)[C@@H]1N2CC1CCCCC1 | -3.0 | x | x | x | x | x | x | x
COC(=O)[C@@H]1[C@@H](CO)[C@@H]2Cn3c(ccc(C4=CCCC4)c3=O)[C@H]1N2CC1CCCCC1 | -7.6 | x | x | x | x | x | x | x
SMILES | LGR2 antag | CF NFkB block | TWEAK-Fn14 inh | HIF-2a block | KKLEB cytotox | iPSC survival up | HIF-2a conf | HIF-1a counter | others
CC(C)(O)C(=O)Nc1ccc([N+](=O)[O-])c(C(F)(F)F)c1 | 8.3 | 7.1 | -6.5 | 0.1 | 8.4 | -1.1 | x | x
C[C@H]1CN([C@@H](C)CO)C(=O)CCCn2cc(nn2)CO[C@H]1CN(C)C(=O)Oc1cccc2ccccc12 | 1.7 | x | x | x | x | x | x | x
C=C1C(=O)[C@@]23C[C@H]4[C@@H]5[C@@]6(C)CCC[C@@]57[C@@H]2[C@@H](O)[C@@H]1C[C@H]3[C@H]7N4C6 | 59.0* | 74.0* | 49.6 | 68.8* | 1.7 | -1.5 | x | x | Mdm2-MdmX confirm=101.2*
Cc1cccc(S(=O)(=O)N2[C@@H]3c4ccc(-c5ccc(F)cc5)c(=O)n4C[C@H]2[C@H](CO)[C@H]3C(=O)O)c1 | -2.6 | x | x | x | x | x | x | x
CCOC(=O)[C@]12Cc3cc(Cl)ccc3[C@H]1N(C)C(=O)c1cc(OC)ccc12 | u | x | 5.7 | 28.3 | x | -0.7 | x | x
CNc1ccc2oc(C[C@H]3O[C@@]4(CC[C@H]3C)O[C@H]([C@H](C)C(=O)c3ccc[nH]3)[C@H](C)C[C@H]4C)nc2c1C(=O)O | -10.4 | 36.2 | 103.6* | 86.8* | -55.4* | -3.0 | x | x | Mdm2-MdmX confirm=102.5*
C=C1C(=O)O[C@H]2C[C@@H](C)[C@@H]3C=CC(=O)[C@@]3(C)C[C@H]12 | 82.4* | x | x | x | x | x | x | x | Mdm2-MdmX confirm=103.0*
CC[C@]12C=CCN3CCC4(c5cc(Br)c(OC)cc5N(C)C4[C@@](O)(C(=O)OC)[C@@H]1OC(C)=O)C32 (some centres not stated) | -41.0 | 15.7 | -1.7 | 40.5* | -17.8 | -0.2 | -4.0 | 15.4
COc1cc2c(cc1OC)CN(c1ccc([N+](=O)[O-])c(C(F)(F)F)c1)CC2 | 93.4* | -11.7 | 74.5* | 46.5* | -9.3 | -1.2 | -11.7 | 35.9
C[C@H]1[C@@H](OS(=O)(=O)O)C[C@@H]2C[C@H]([C@@H](O)c3cc(=O)[nH]c(=O)[nH]3)NC3=NC[C@H]1N32 | x | 76.1* | 59.6* | 53.7* | -9.9 | -3.8 | 23.3 | 105.3*
